Active and inactive are the calls of the source. Calls follow the shape of the dose curve; as a rule, active = well fitted curve in the direction sought with a large enough effect; inconclusive = small, poorly fitted or top-dose-only effect, or effect the other way, or another doubt; inactive = no such curve, though single readings can be large or run the other way.

For the assay, the target named is Beta-2 adrenergic receptor (Homo sapiens) (UniProt P07550). Briefly: qHTS validation assay of beta-arrestin-biased ligands of beta2-adrenergic receptor (AID 485366). To be noted: cell-based beta-arrestin recruitment to ADRB2, qHTS; series mostly up to 46.1 µM. The gist of the method: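 Agonist activity is measured as luciferase luminescence downstream of beta-arrestin recruitment to recombinant beta2-AR in Tango cells. Exposure lasts 18 hr at 37 degrees C, and curves are categorized by r2, response size and activity.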
Beta-2 adrenergic receptor (Homo sapiens), sequence (P07550 whole entry, looked up): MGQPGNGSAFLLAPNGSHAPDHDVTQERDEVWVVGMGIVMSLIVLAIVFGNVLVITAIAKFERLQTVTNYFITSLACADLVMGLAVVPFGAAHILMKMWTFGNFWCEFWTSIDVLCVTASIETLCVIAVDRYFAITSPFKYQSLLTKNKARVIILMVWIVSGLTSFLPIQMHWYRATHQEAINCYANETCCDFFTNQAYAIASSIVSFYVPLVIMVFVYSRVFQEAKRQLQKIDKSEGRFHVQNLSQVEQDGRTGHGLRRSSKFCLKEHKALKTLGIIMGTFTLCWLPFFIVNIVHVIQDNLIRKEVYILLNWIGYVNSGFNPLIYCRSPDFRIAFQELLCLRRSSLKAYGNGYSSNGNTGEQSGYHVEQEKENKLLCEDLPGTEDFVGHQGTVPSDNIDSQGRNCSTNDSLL
Turning to `N#C/C(=C\c1ccc(O)c(O)c1)C(=O)NCCCc1ccccc1`, the call was inactive.

`O=C(c1ccc(Cl)cc1)N1CCN(c2ccc([N+](=O)[O-])c3ncccc23)CC1`: the compound was called inactive.

Consider `C[C@@H](CN1CCC(Cc2ccccc2)CC1)[C@@H](O)c1ccc(O)cc1`, for which the call was inactive.

On to `CC(=O)/C=C1\C(=O)N(C)c2ccccc21`, for which the outcome was inactive.

In the case of `CC(COc1ccc(/C=C/c2ccccc2)cc1)[N+](C)(C)C` (configuration not stated), the result was inactive.

For `COc1cc2nc(N3CCN(C(=O)OCc4ccccc4)C(C(=O)NC(C)(C)C)C3)nc(N)c2cc1OC` (configuration not stated), the call was inactive.

As to `CCOC(=O)N1CCN(/[N+]([O-])=N/Oc2ccc([N+](=O)[O-])cc2[N+](=O)[O-])CC1`, the compound was called inactive.

As for `NS(=O)(=O)C#Cc1ccccc1`, the compound was called inactive.

As for `C[N+]1(C)CCC(OC(=O)C(c2ccccc2)c2ccccc2)CC1`, the outcome was inactive.

As for `COC1=C(OC)C(=O)c2ccccc2C1=O`, the call was inactive.

In the case of `CC(C)ON([C@@H](C(=O)NO)C(C)C)S(=O)(=O)c1ccc(-c2ccccc2)cc1`, the outcome was inactive.

As for `O=[N+]([O-])c1ccc2c(c1)S(=O)(=O)C=C2`, the compound was called inactive.

With `CN1CCc2ccccc2Cc2[nH]c3ccccc3c2CC1`, the compound was classed as inactive.

Take `O=S(=O)(c1cccc2c(I)cccc12)N1CCCNCC1`: the result was inactive.

In the case of `O=C1O/C(=C/Br)CCC1c1cccc2ccccc12` (configuration not stated), the call was inactive.

Consider `Cn1ncc(S(=O)(=O)Cc2ccccc2)c(Br)c1=O`, for which the outcome was inactive.

On to `Oc1cc(O)cc(/C=C/c2ccc(O)c(O)c2)c1`, for which the call was inactive.

Regarding `CCCCCCCCc1ccc(-c2ccc(C(=O)O)cc2)cc1`, the outcome was inactive.

Consider `COc1ccccc1N1CCN(CCN(C(=O)c2ccc(I)cc2)c2ccccn2)CC1`, for which the call was inactive.

With `CCOC(=O)C1=C(C)NC(C)=C(C(=O)OCC)C1c1c(F)c(F)c(F)c(F)c1F`, the outcome was inactive.

On to `CN(C)c1nc2c(Br)c(Br)c(Br)c(Br)c2[nH]1`, for which the compound was classed as inactive.

In the case of `O=Nc1ccc2oc(=O)ccc2c1`, the call was inactive.

For `NC[C@@H]1O[C@H](C23CC4CC(CC(C4)C2)C3)Cc2c1ccc(O)c2O`, the compound was called inactive.

Take `Cc1ccc(S(=O)(=O)/C=C/C#N)cc1`: the outcome was inactive.

Turning to `N=c1ccn2c(n1)O[C@H]1[C@H](O)[C@@H](CO)O[C@H]12`, the compound was classed as inactive.

Turning to `CCCC1(C)C(C#N)(C#N)C1(C#N)C#N`, the result was inactive.

With `O=C(CCCCCN1CCN(c2ccccc2-c2ccccc2)CC1)NC1CCCc2ccccc21` (configuration not stated), the outcome was inactive.

For the origin of these results see PubChem BioAssay (NCATS).
